This note sets out measurements from PubChem BioAssay (NCI).

Holding throughout (assay): NCI-60 one-dose screen, 48 h (100 = growth as untreated, 0 = no growth, -100 = all killed)
Common to all, as to conditions: 10 µM unless noted

The subject of assay [1] is NCI-H23 lung.
Assay [2] relates to NCI-H226 lung.
Assay [3] has as its system NCI-H322M lung.
The subject of assay [4] is HOP-62 NSCLC.
In assay [5] the test system is NCI-H460 lung.
Assay [6] concerns HOP-92 NSCLC.
In assay [7] the test system is NCI-H522 lung.
Assay [8] relates to A549/ATCC NSCLC.
Assay [9] deals with 786-0 renal.
In assay [10] the test system is COLO 205 colon.
Assay [11] has as its system DU-145 prostate.
Assay [12] concerns K-562 leukemia.
Assay [13] relates to MALME-3M melanoma.
For assay [14], the system named is MDA-MB-231 breast.
Assay [15] concerns RXF 393 renal.
Assay [16] has as its system SF-268 CNS.
Assay [17] deals with SF-295 CNS.
In assay [18] the test system is SF-539 CNS.
For assay [19], the system named is UACC-257 melanoma.
For assay [20], the system named is M14 melanoma.

The panel holds about 83,000 compounds, 20% with a hit somewhere; the sample as a whole holds those more often.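 In brief: 96-well plates, 48 h treatment, single concentration, percent growth endpoint.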 Values without a mark were called inactive. Calls of active or inactive are those of the source. How the source made its calls: active means growth percent below 10; inactive means the rest.

Consider `CC(=O)OCC1SC(OC(C)=O)C(NC(=O)/C=C/CCl)C(OC(C)=O)C1OC(C)=O` (stereo not given), for which the growth was 99.7% in [1]; 103% in assay [2]; 109% in [3]; 117% in assay [4]; 102% in [5]; 105% in [6]. Besides, the growth in assay [7] was -9.03% (active); in assay [8] it was 89.1%; in assay [9], 124%; in [10], 107%; in [11], 104%; in [12], 91.6%. The growth in assay [13] is 99.6%; in [14], 102%; in [15], 108%; in assay [16], 97.9%; in [17], 111%; in assay [18], 109%. Besides, the growth in [19] is 83%; in assay [20], 93.6%.

Regarding `CN1CCN(CC#CCOC(=O)CNC(=O)[C@]23CCC(C)(C)C[C@H]2C2=CC[C@@H]4[C@@]5(C)CC[C@H](O)C(C)(C)[C@@H]5CC[C@@]4(C)[C@]2(C)CC3)CC1`, the growth was 94.2% in [1]; 93.5% in assay [2]; 94.2% in [3]; 90.4% in assay [4]; 96.4% in assay [5]; 88.7% in [6]. For the same compound, the growth was 87.8% in [7]; 79.2% in assay [8]; 80.3% in assay [9]; 85.4% in assay [10]; 96.7% in [11]; 70.1% in assay [12]. For the same compound, the growth in assay [13] was 92.5%; in assay [14], 95.5%; in assay [15], 78.1%; in [16] it was 88%; in [17], 96.9%; in assay [18], 83.5%. In addition, the growth in assay [19] was 95.1%; in assay [20], 96.8%.

On to `CC(=O)c1ccc(NC(=O)CSc2nnc(-c3cc(-c4ccc(C)cc4)nc4ccccc34)o2)cc1`, for which the growth in assay [1] was 27.6%; in assay [2], 58.7%; in assay [3], 86.5%; in assay [4], 17.6%; in assay [5] it was 10.5%; in assay [6], 66.9%. Moreover, the growth was 23.2% in [7]; 48.9% in assay [8]; 3.06% (active) in assay [9]; 77.4% in assay [10]; 63.5% in assay [11]; 38.1% in assay [12]. Moreover, the growth in [13] was -5.39% (active); in [14] it was -2.97% (active); in [15], 59%; in assay [16] it was 55.2%; in [17], 69.5%; in assay [18], 53.7%. Besides, the results for the growth in assay [19] and in assay [20] were 101% and 57.9%, respectively.

`CCOC(=O)C1=C(C)n2nc(CC#N)c(C#N)c2NC1c1ccc(Cl)cc1` (stereo not given): the growth in [1] is 86.3%; in [2] it was 81.8%; in assay [3], 91.7%; in assay [4], 91.5%; in assay [5] it was 105%; in assay [6], 90%. For the same compound, the growth in assay [7] is 95.4%; in [8], 104%; in assay [9] it was 106%; in assay [10] it was 103%; in [11], 97.2%; in assay [12], 115%. Also, the growth in assay [13] was 87.4%; in [14], 88.8%; in [15] it was 100%; in assay [16] it was 87.3%; in [17], 102%; in assay [18] it was 96.8%. Moreover, the growth in [19] was 114%; in assay [20], 91.2%.

For `COc1ccc(Sc2[nH]c(C(C)=O)c3ccccc23)cc1`, the growth in assay [1] was 82.6%; in assay [2], 69.8%; in assay [3], 76.7%; in assay [4], 83.7%; in [5], 20.4%; in assay [6], 65.8%. In addition, the growth is -7.2% (active) in [7]; 23% in assay [8]; 92.2% in assay [9]; -31.2% (active) in [10]; 89.4% in assay [11]; 11.9% in [12]. The growth in assay [13] was 74%; in assay [14] it was 83.3%; in assay [15] it was 69.1%; in assay [16], 73.2%; in assay [17] it was 93.4%; in assay [18], 72.2%. Also, the figures for the growth in assay [19] and in [20] were 84.1% and 62.3%, respectively.

Regarding `N#Cc1c(-c2ccc(F)cc2)nc(N/N=C/c2c[nH]c3ccccc23)nc1N1CCOCC1`, the growth is 91.8% in assay [1]; 125% in assay [2]; 66.5% in assay [3]; 69.6% in assay [4]; 16.5% in assay [5]; 68.1% in assay [6]. In addition, the growth in assay [7] is 46.3%; in assay [8], 47.1%; in assay [9], -24.4% (active); in [10], 40.1%; in [11] it was 46.6%; in [12] it was 5.72% (active). Also, the growth in [13] was -63.5% (active); in assay [14], 53.1%; in assay [15], -34.2% (active); in assay [16], 68.8%; in [17], -17.4% (active); in assay [18], 52.8%. Besides, the growth was -48.8% (active) in [19] and -0.73% (active) in assay [20].

As to `c1ccc(-c2n(Cc3ccc4ccccc4n3)cc[n+]2Cc2ccc3ccccc3n2)cc1`, the growth in [1] is 22.9%; in assay [2], 36.2%; in assay [3], 85.9%; in assay [4], 74.3%; in [5], 41.6%; in [6], -6.03% (active). Moreover, the growth is 16.2% in [7]; 73.3% in [8]; 77.7% in [9]; -49.3% (active) in [10]; 65.8% in [11]; 16.9% in [12]. Also, the growth in assay [13] was 19.8%; in assay [14], 30.5%; in assay [15] it was 52.2%; in [16] it was 41.8%; in [17], 67.8%; in [18] it was 37.2%. Further, the values for the growth in [19] and in assay [20] were -14.6% (active) and 34.6%, respectively.
